From PubChem BioAssay
MITF TRPM1 HTS: increases MITF-driven TRPM1 promoter luciferase signal. activation, % at 12.5 µM. SK-MEL-5 TRPM1-promoter luciferase, 24 h; % of positive control, neutral wells = 0. hit rate 0.75% among 300,000;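 active means mean activation of at least 80% with every replicate also reaching 80%; inconclusive means mean reaches 80% but some replicate falls short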;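 further: 0% = neutral control wells and 100% = parthenolide positive control wells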
Wnt act: Wnt/beta-catenin pathway activation; Wnt/beta-catenin reporter cell assay, activator, plate reader; activation, % at 9.35 µM; hit rate 1.2% among 300,000; AID 743398; in the data active means activation above about 30%, passing the limit was not always enough; inconclusive means no clear call, values can overlap the other calls;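 further: 0% = neutral control wells and 100% = positive control wells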
TRPM1 prom inh: inhibitors of MITF-driven TRPM1 promoter in melanoma cells. inhibition, % at 12.5 µM. hit rate 0.83% among 330,000. SK-MEL-5 TRPM1 promoter luciferase, 24 h;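 active means mean inhibition across replicates of 60% or more, whatever share of single replicates reaches that level; inconclusive means some that reach 60%, reason not given; inactive means mean inhibition across replicates below 60%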
Statin myotox sup: suppression of simvastatin myotoxicity. rescue of ATP level, % at 7.49 µM. AID 602340. C2C12 myotubes + simvastatin, ATP luminescence, 48 h; scaled: DMSO 0, geranylgeraniol control 100. hit rate 0.78% among 330,000;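 active means mean ATP rescue above about 67%, or every replicate alone reaching that limit, limit read from the data, passing the limit was not always enough; inconclusive means no clear call, values can overlap the other calls; inactive means mean under the limit and some replicate under it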;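 further: myotubes were challenged with 10 µM simvastatin during compound exposure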
EBV LMP1 NFkB: inhibitors of Epstein-Barr LMP1-induced NF-kappaB reporter; LMP1-induced NF-kappaB luciferase reporter cells, luminescence; inhibition, % at 12.5 µM; hit rate 0.69% among 350,000; AID 504558; in the data active means inhibition above about 41%; inconclusive means no clear call, values can overlap the other calls;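 further: 0% = neutral control wells and 100% = reference inhibitor control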
esBAF inh: inhibitors of esBAF chromatin remodeling in mouse ES cells; Bmi1-luciferase knock-in reporter, 24 h; 100% = twice the neutral-well signal; reporter increase, % at 12.5 µM; hit rate 2% among 350,000; AID 602393; in the data active means activation above about 40%; inconclusive means no clear call, values can overlap the other calls;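 further: 0% = median of the plate's neutral control wells and 100% = double that signal; a rise in the Bmi1 reporter signal indicates esBAF inhibition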
* = called active by the depositor; ? = inconclusive; . = no result given. A selection: hits, their analogues and other compounds. The true share with any hit is near 4%.

SMILES	MITF TRPM1 HTS	Wnt act	TRPM1 prom inh	Statin myotox sup	EBV LMP1 NFkB	esBAF inh
Cc1cc(C)c2c(N)c(C(=O)Nc3ccc(F)cc3)sc2n1	52.2	51.0*	-51.0	1.8	-28.9	26.0
CC(C)Sc1ncnc2[nH]ncc12	3.5	1.2	-3.0	14.8	3.0	.
Cc1ccc(NC(=O)C(=O)NCC2CCCN2S(=O)(=O)c2cccs2)cc1 (stereo unspecified)	6.5	-0.9	-3.2	-1.6	3.2	7.3
COc1ccc(C(=O)CN2Cc3ccccc3C2=N)cc1	.	42.2*	-75.3	.	-35.2	.
CCOc1ccc(-c2nc(-c3cccnc3)no2)cc1	13.3	46.8*	-23.4	3.3	3.3	-2.8
COc1ccc2[nH]c(=O)c3c(c2c1)OC(C)(C)C=C3	.	-7.9	21.1	11.0	23.4	-3.1
Cc1cc(C)nc(NC(=O)/C=C/c2ccccc2Cl)n1	16.4	.	-12.7	.	3.7	.
COc1cc(NS(=O)(=O)c2ccc(NC(=S)NC(=O)/C=C/c3ccc(F)cc3)cc2)ncn1	-4.2	41.0*	2.2	4.7	0.5	-0.9
Cc1cccnc1NC(=O)c1ccc(S(=O)(=O)NCc2ccco2)cc1	-0.2	-2.4	0.8	-4.0	-0.9	6.2
COc1ccc(C(O)c2nc(-c3cccc(O)c3)cs2)cc1 (stereo unspecified)	.	6.2	.	4.7	.	10.2
C/C=C/c1ccc2c(c1)O[C@@H](CN(C)C)[C@H](C)CN([C@H](C)CO)S2(=O)=O	.	.	.	2.6	.	-0.7
Cc1nnc(N(C)C(=O)c2cccnc2)s1	7.1	-6.0	-5.1	86.6*	2.3	-8.4
CC(=O)Nc1ccc(C=NNC(=O)C2CC2)cc1	8.4	-4.9	-3.3	4.6	-7.7	18.3
C(=C\c1ccccc1)/C=N/Nc1nc2ccccc2s1	101.3*	?	-100.2	3.7	-87.6	65.8*
COc1ccc2[nH]c3c(=O)n(Cc4ccc(C(=O)N5CCC(C(N)=O)CC5)cc4)c(=S)[nH]c3c2c1	2.2	-3.6	8.7	.	0.2	.
CCc1ccc(NC(=O)c2cc(Br)ccc2Br)cc1	.	0.3	.	.	.	.
Cn1c(=O)c2c(ncn2CC(=O)OCC(=O)NC2CCCc3ccccc32)n(C)c1=O (stereo unspecified)	-1.8	-0.2	3.0	88.2*	-3.3	-10.1
Cc1cccc(C(=O)OCC(=O)N2CCCCCC2)c1C	79.0	34.3*	-79.6	1.6	-22.4	63.5*
O=C(CCCCC(=O)Nc1ccc(F)cc1F)Nc1ccc(F)cc1F	.	33.1*	-5.5	.	6.4	.
COc1ccc(CCNC(=O)[C@H](CCSC)NC(=O)N2CCn3c2nc2ccccc23)cc1OC	1.1	-0.7	1.9	18.0	1.4	-0.7
CC(=O)c1ccc(NC(=O)Nc2sc(NS(=O)(=O)c3ccccc3)nc2C)cc1	7.6	1.0	-6.7	99.8*	-0.6	1.2
C[C@@H]1CN([C@@H](C)CO)C(=O)c2cc(NC(=O)Nc3cccc4ccccc34)ccc2O[C@H]1CN(C)S(C)(=O)=O	.	.	.	-0.6	.	-5.7
CCOC(=O)c1ccc(NC(=O)c2cc(F)c(F)cc2Cl)cc1	12.5	4.1	-15.3	1.9	-5.5	22.5
Cc1[nH]c2ccccc2c1CCN(Cc1cccnc1)C(=S)NC(C)(C)C	-4.6	0.6	6.9	-4.7	2.9	-2.1
Nc1nc(=O)n(C2CC(O)C(CO)O2)cc1Cl (stereo unspecified)	.	5.3	.	-3.2	.	-0.3
SMILES	MITF TRPM1 HTS	Wnt act	TRPM1 prom inh	Statin myotox sup	EBV LMP1 NFkB	esBAF inh
O=C(Nc1cnn(Cc2c(Cl)cccc2Cl)c1)c1ccc([N+](=O)[O-])cc1	28.8	.	-24.4	-32.6	-8.1	72.8*
Cc1c(C(=O)NCC(C)C)sc2nc(-c3ccc(F)cc3)cn12	.	8.5	.	-24.8	-13.6	50.4*
Cc1ccc(-c2cnn(-c3cccc(C(F)(F)F)c3)c2N)cc1	.	.	-44.1	-9.0	-48.3	87.0*
COc1ccc(OC)c(-c2csc(N(Cc3ccco3)C(=O)c3cccs3)n2)c1	.	.	-1.6	.	2.3	2.7
O=c1c(-c2ccccc2)nc(-c2ccccc2)cn1O	32.5	.	-32.5	-26.5	-23.2	53.5*
Oc1ccc(-c2nnc(SCC3CCCCC3)o2)cc1	.	52.8*	-63.0	19.1	-17.3	?
COc1ccc(NC(=O)CN2C(=O)NC(C)(c3ccc(C)cc3)C2=O)c([N+](=O)[O-])c1 (stereo unspecified)	47.9	-2.2	-34.4	.	51.2*	.
Cc1ccc(S(=O)(=O)Nc2ccc3c(c2)C(=O)N([C@@H](C)CO)C[C@@H](C)[C@@H](CN(C)S(=O)(=O)c2cccs2)O3)cc1	.	.	.	0.1	.	-3.6
Cc1nn(CCCC(=O)NCc2ccc(Cl)cc2)c(C)c1[N+](=O)[O-]	-10.5	-3.0	7.0	.	-1.6	.
Cc1ccc(S(=O)(=O)Nc2ccc3c(c2)CC(=O)N([C@H](C)CO)C[C@H](C)[C@@H](CN(C)Cc2ccc(Oc4ccccc4)cc2)O3)cc1	.	.	.	50.0	.	5.6
O=C(c1ccc(N2CCOCC2)cc1)c1cccs1	.	41.6*	-17.6	.	9.6	-7.2
CN(CCOc1ccccc1)C(=O)C1CCN(C(=O)c2ccc(Cl)cc2)CC1	5.6	2.6	-6.2	2.0	7.2	-6.2
Cc1cc(=O)oc2cc(OCC(=O)Nc3cccc(S(=O)(=O)N(C)C)c3)ccc12	6.0	-2.6	-5.1	.	3.1	.
Cn1c(=O)n(Cc2ccccc2)c(=O)c2c1nc1n2CCCN1Cc1ccccc1	.	-1.4	-3.4	116.5*	4.5	9.9
CCOCCCNCC(O)c1ccccc1 (stereo unspecified)	-19.7	.	18.6	.	0.2	.
CCC/C=N/Nc1nc2ccccc2s1	79.6	74.8*	-67.1	.	-8.3	.
CCN(CC)c1ccc(/C=N/n2nnnc2N)c(O)c1	20.5	.	-18.6	-10.8	2.2	44.4*
C=CCNC(=O)C(=O)c1cccn1-c1ccsc1C(=O)OC	-3.5	-13.7	3.2	-1.9	-4.6	1.0
CCCC(=O)Nc1ccc(C(=O)COC(=O)C2CC2C)cc1 (stereo unspecified)	78.9	45.5*	-73.9	-5.3	-19.7	38.7
O=C(N/N=C/c1cccc(F)c1)c1csc2c1CCCC2	141.9*	.	-142.8	-22.8	-7.5	50.4*
COc1ccc2nc(-c3ccccc3)[nH]c(=O)c2c1	33.7	2.5	-32.0	-0.6	-16.1	44.4*
COC(=O)c1cc(CNC(=O)C(C)NS(=O)(=O)c2ccc(C)c(C)c2)ccc1OC (stereo unspecified)	9.2	2.8	-5.4	-7.8	2.5	-3.8
Cc1cc(C)n2nc(SCC3COc4ccccc4O3)nc2n1 (stereo unspecified)	.	7.1	-48.5	1.0	14.3	62.7*
Cc1nn(-c2ccccc2)c(N)c1Sc1cccc([N+](=O)[O-])c1	7.2	1.6	-4.6	7.2	-5.4	5.3
